Each structure is given as a SMILES string. Some of the results follow. A number with no mark means an inactive call. Calls of active or inactive are those of the source. No stated cut-off is given here; in the data, active means activation above about 19%; inactive means the rest. Residues, ends and D or L forms follow the SMILES beside them.

This note sets out measurements from PubChem BioAssay AID504797 (The Scripps Research Institute Molecular Screening Center, 2011).

In this assay the target is cAMP-dependent protein kinase type II-beta regulatory subunit (Homo sapiens) (UniProt P31323). The assay can be described thus: activators of PKA-R2B holoenzyme, confirmation, biochemical, fluorescence polarization, human (AID 504797). Particulars: PKA-R2B complex, at 11.4 µM, stronger effect = higher value. For orientation: Fluorescence polarisation rises when a labelled molecule tumbles more slowly, as on binding a larger partner.
cAMP-dependent protein kinase type II-beta regulatory subunit (Homo sapiens), sequence (P31323 whole entry, looked up): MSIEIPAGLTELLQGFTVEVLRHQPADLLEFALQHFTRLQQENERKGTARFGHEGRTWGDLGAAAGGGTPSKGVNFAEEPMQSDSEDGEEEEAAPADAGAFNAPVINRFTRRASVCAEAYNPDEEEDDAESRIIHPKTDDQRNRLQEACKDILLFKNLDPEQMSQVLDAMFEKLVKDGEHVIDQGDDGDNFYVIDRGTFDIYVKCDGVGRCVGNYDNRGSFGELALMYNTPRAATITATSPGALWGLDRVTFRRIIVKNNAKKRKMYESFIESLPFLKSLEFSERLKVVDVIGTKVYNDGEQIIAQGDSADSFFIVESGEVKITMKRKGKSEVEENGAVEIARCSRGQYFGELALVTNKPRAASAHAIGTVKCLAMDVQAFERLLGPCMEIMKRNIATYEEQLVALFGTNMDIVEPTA

As for `O=C(CCCN1C(=O)c2cccc3cccc(c23)C1=O)N1CCN(Cc2ccc3c(c2)OCO3)CC1`, the activation was -2.59%.
For `COc1ccc([N+](=O)[O-])cc1C1NN=C(c2cccc3ccccc23)S1` (stereo not drawn) the value was 1.59%; for `COc1ccc(CC(NC(C)=O)C(=O)NC2CCN(C(=O)c3ccc(Cl)cc3)CC2)cc1` (stereo not drawn), 2.1%; for `CCCC(=O)Nc1ncnc2c1ncn2[C@@H]1O[C@@H]2OP(=O)(O)OC[C@H]2[C@H]1OC(=O)CCC`, 36.6% (active).
Take `O=C(CNC(=O)c1ccccc1)NCC(=O)OCC(=O)c1ccccc1` (HELM PEPTIDE1{[O=C(c1ccccc1)[*:2]].G.G.[O=C(CO[*:1])c1ccccc1]}$$$$V2.0): the activation was 3.61%.
The result for `O=S(=O)(NCCNS(=O)(=O)c1ccccc1)c1ccccc1` reads 4.44%.
With `CC(C)(C)c1nnc(N/N=C/c2ccc(O)cc2)n(N)c1=O`, the activation is 3.54%.
The result for `O=C(O)C1=C(C(=O)O)C2CCC1C2` reads -0.5%; that for `COc1cccc(Nc2nnc(SCC(=O)N3CC(C)OC(C)C3)s2)c1` (stereo not drawn), 1.96%.
For `O=C(CN(C(=O)CCC(=O)Nc1nccs1)c1ccc(F)cc1)NCc1ccc2c(c1)OCO2` the value was 3.19%; for `N#Cc1ccccc1CN1C(=O)S/C(=C/c2cccn2-c2cccc(C(=O)O)c2)C1=O`, 19.4% (active); for `CC(C)(C)c1ccc(C(=O)N2CCC(C(=O)N3CCCCC3)CC2)cc1`, -0.14%.
For `COc1ccc(C/C(C)=N/NC(=O)c2ccncc2)cc1` the value was 0.21%.
